According to PubChem BioAssay AID1159580 (chemical genetic matrix, 2015):
Where “and” joins values, the source holds several entries; their conditions need not be identical. Equal entries are not always repeated. In all, about 5,500 compounds went through this assay and about 2,000 (36%) were called active. Inconclusive results (about 18%) are left out. Rule as the data show it: active = normalized growth mostly below about 0.91 (no sharp cut-off); inconclusive = no clear call, values can overlap the other calls; inactive = mostly above about 0.92. Some of the results follow.

Test: chemical genetic growth profiling, strain panel (AID 1159580);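 also: tested at 20 µM; growth read once vehicle control cultures reached saturation at 30 °C; 1 = growth at the plate median or of vehicle wells; lower values mean less growth of the strain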
Details: S. cerevisiae deletion strains, growth OD

Measured: normalized growth

CC(C)(Sc1cc(C(C)(C)C)c(O)c(C(C)(C)C)c1)Sc1cc(C(C)(C)C)c(O)c(C(C)(C)C)c1
active: locus YGL086W, strain mad1, hits give low values 1.35 [resistant]
inactive: locus YAL013W, strain DEP1, hits give low values 1.02 | locus YAL021C, strain ccr4, hits give low values 1.03 | locus YAL026C, strain drs2, hits give low values 1.01 | locus YAL030W, strain snc1, hits give low values 1 | locus YBL061C, strain skt5, hits give low values 0.993 | locus YBR009C, strain hhf1, hits give low values 1.02 | locus YBR021W, strain FUR4, hits give low values 1.01 | locus YBR023C, strain chs3, hits give low values 0.998 | locus YBR171W, strain sec66, hits give low values 1 | locus YBR229C, strain ROT2, hits give low values 1.01 | locus YBR231C, strain swc5, hits give low values 0.998 | locus YBR279W, strain paf1, hits give low values 0.993 | locus YCL011C, strain gbp2, hits give low values 1.02 | locus YCL016C, strain dcc1, hits give low values 1 | locus YCL029C, strain bik1, hits give low values 1.04 | locus YCL069W, strain vba3, hits give low values 1.01 | locus YCR088W, strain abp1, hits give low values 1 | locus YDL005C, strain med2, hits give low values 1.02 | locus YDL035C, strain GPR1, hits give low values 1.02 | locus YDL040C, strain nat1, hits give low values 0.991 | locus YDL074C, strain BRE1, hits give low values 1.03 | locus YDL101C, strain DUN1, hits give low values 1.02 | locus YDL134C, strain PPH21, hits give low values 1 | locus YDL185W, strain tfp1, hits give low values 1.02 | locus YDL192W, strain arf1, hits give low values 1.03 | locus YDR001C, strain nth1, hits give low values 1.02 | locus YDR069C, strain doa4, hits give low values 0.999 | locus YDR101C, strain arx1, hits give low values 1.02 | locus YDR137W, strain rgp1, hits give low values 0.99 | locus YDR150W, strain NUM1, hits give low values 1.01 | locus YDR159W, strain sac3, hits give low values 0.989 | locus YDR162C, strain NBP2, hits give low values 1.01 | locus YDR195W, strain ref2 1.06 | locus YDR297W, strain sur2, hits give low values 0.99 | locus YDR318W, strain mcm21, hits give low values 1.04 | locus YDR334W, strain swr1, hits give low values 1.02 | locus YDR335W, strain msn5, hits give low values 1.01 | locus YDR388W, hits give low values 1.02 | locus YDR392W, strain spt3, hits give low values 1.03 | locus YDR502C, strain sam2, hits give low values 1.02 | locus YEL003W, strain gim4, hits give low values 1.02 | locus YEL037C, strain rad23, hits give low values 1.01 | locus YEL061C, strain CIN8 (second series), hits give low values 1.01 | locus YEL061C, strain CIN8, hits give low values 1.01 | locus YER015W, strain faa2, hits give low values 1.01 | locus YER016W, strain bim1, hits give low values 1.01 | locus YER110C, hits give low values 1.02 | locus YER111C, strain swi4, hits give low values 1.01 | locus YER155C, strain BEM2 (second series), hits give low values 0.985 | locus YER155C, strain BEM2, hits give low values 1.01 | locus YER167W, strain BCK2, hits give low values 1.03 | locus YFR010W, strain ubp6, hits give low values 1.04 | locus YGL078C, strain dbp3, hits give low values 1.03 | locus YGL167C, strain pmr1, hits give low values 0.998 | locus YGL173C, strain kem1, hits give low values 0.986 | locus YGL227W, strain vid30, hits give low values 1.02 | locus YGL240W, strain doc1, hits give low values 0.958 | locus YGL248W, strain PDE1, hits give low values 1.01 | locus YGL253W, strain hxk2, hits give low values 1.02 | locus YGR078C, strain PAC10, hits give low values 1.02 | locus YGR135W, strain pre9, hits give low values 1.04 | locus YGR229C, strain SMI1, hits give low values 1.02 | locus YGR252W, strain gcn5, hits give low values 1.06 | locus YHR013C, strain ard1, hits give low values 1 | locus YHR027C, strain rpn1, hits give low values 1 | locus YHR030C, strain SLT2, hits give low values 1.02 and 0.989 | locus YHR079C, strain IRE1 (second series), hits give low values 1.02 | locus YHR079C, strain IRE1, hits give low values 1 | locus YHR094C, strain hxt1, hits give low values 1.02 | locus YHR129C, strain ARP1, hits give low values 1.01 | locus YHR142W, strain chs7, hits give low values 1.04 | locus YHR200W, strain rpn10, hits give low values 1.01 | locus YIL066C, strain RNR3, hits give low values 1.01 | locus YIL073C, strain SPO22, hits give low values 1.05 | locus YIL125W, strain kgd1, hits give low values 1.02 | locus YIR030C, strain dcg1, hits give low values 1.02 | locus YJL092W, strain hpr5, hits give low values 1.01 | locus YJL095W, strain BCK1 (second series), hits give low values 1 | locus YJL095W, strain BCK1, hits give low values 1.05 and 0.992 | locus YJL115W, strain asf1, hits give low values 0.993 | locus YJL129C, strain trk1, hits give low values 1.02 | locus YJL134W, strain LCB3, hits give low values 1.01 | locus YJL154C, strain vps35, hits give low values 1.01 | locus YJL164C, strain tpk1, hits give low values 1.01 | locus YJL166W, strain qcr8, hits give low values 1.01 | locus YJL168C, strain set2, hits give low values 1.02 | locus YJL187C, strain SWE1 (second series), hits give low values 1.02 | locus YJL187C, strain SWE1, hits give low values 1 | locus YJR043C, strain POL32, hits give low values 1.03 | locus YJR066W, strain TOR1, hits give low values 0.9
